We go through 53 molecules from ChEMBL document CHEMBL4513216, “Probing the Open Global Health Chemical Diversity Library for Multistage-Active Starting Points for Next-Generation Antimalarials” (ACS Infect Dis, 2020).

The whole screen tested about 69,000 compounds, of which about 8,600 (12%) showed an effect of 50% or more. This excerpt belongs to a sample that is enriched for strong results.

The test deals with Plasmodium berghei. Briefly: Screen against P. berghei liver stage (PbLuc), transformed with Luciferase, at 10uM. The settings on record: tested at 10 uM. Type of test: functional, HepG2.
In the case of `Nc1nc(Cn2ccnc2-c2cc(CN3CCCC3)cs2)cs1`, the INHIBITION is reported as 42.1%.

As to `CC(Cn1cccn1)NCc1ccc(OCc2ccncc2)cc1` (stereo not drawn), the INHIBITION amounted to 56.4%.

For the molecule `Cc1n[nH]c(C)c1NC(=O)NCc1cc[nH]n1`, the INHIBITION is on record as 36%.

Take `Cc1[nH]ccc1C(=O)N(C)C1CC(=O)N(Cc2ccccc2)C1=O` (stereo not drawn): the INHIBITION stood at 54.4%.

As for `O=C(NCCNS(=O)(=O)N1CCCCCC1)c1ncccc1O`, the INHIBITION was -13.6%.

On to `CCCC(C)C(=O)N1CCC(n2cccc2C(=O)OC)CC1` (stereo not drawn), for which the INHIBITION is 12.2%.

Consider `CC(C)(C)c1nc(CNc2ccccc2SCCC(N)=O)cs1`, for which the INHIBITION was found to be 77.4%.

Consider `O=C(c1cn(-c2ccccc2)nn1)N1CCCC(n2cccn2)C1` (stereo not drawn), for which the INHIBITION is recorded as -67.3%.

As to `CNC(=O)CCNC(=O)c1cc(C)n(-c2cccc(OC)c2)c1C`, the INHIBITION worked out at 11.2%.

Take `CC(=O)N1CCCN(c2nccc(-c3cn(C)nc3C)n2)CC1`: the INHIBITION came out at 4.2%.

`CCn1cc(CN2CCCC(CO)(CCc3ccccc3)C2)c(C)n1` (stereo not drawn): the INHIBITION was found to be 53.1%.

With `Cc1nc(C)n(CC2CCCN2CCOc2ccc(F)cc2)n1` (stereo not drawn), the INHIBITION came out at -32%.

Consider `CCN(CC)C(=O)c1ccc(Cl)c(NC(=O)c2cc[nH]n2)c1`, for which the INHIBITION is 9.41%.

For `COCC(=O)N1CCCC(c2csc(NC(C)=O)n2)C1` (stereo not drawn), the INHIBITION is -55%.

Turning to `CC(C)c1nc(CN(C)C(=O)c2ccc3c(c2)OCO3)cs1`, the INHIBITION was found to be -40.4%.

For the molecule `CC(C)Oc1cccc2c1c(NC(=O)CN(C)C)nn2CC(F)(F)F`, the INHIBITION is reported as 7.77%.

On to `CC(C)C(=O)N1CCC2(CC1)COCCN2Cc1ccc(F)cc1`, for which the INHIBITION was found to be 63.7%.

For the molecule `COCCN1CCO[C@@H]2CN(Cc3sccc3C)C[C@@H]2C1`, the INHIBITION amounted to 24.6%.

For `NS(=O)(=O)N1CCc2ccc(NC(=O)CCc3ccncc3)cc21`, the INHIBITION came out at 38.5%.

Consider `O=C1NC2(CCN(C(=O)c3ccnnc3)CC2)CC1c1ccccc1` (stereo not drawn), for which the INHIBITION amounted to -16.9%.

Take `CN(C)C(=O)N1CCN(Cc2ccccc2)[C@@H]2CS(=O)(=O)C[C@@H]21`: the INHIBITION was -33.2%.

For the molecule `CN(Cc1cc(Br)cn1C)C(=O)c1ccsc1`, the INHIBITION is listed as -82.2%.

Turning to `CCc1ccc(-c2cn3c(C(=O)NCC(C)C(=O)NC)csc3n2)cc1` (stereo not drawn), the INHIBITION is given as -147%.

In the case of `CCc1nc(C)sc1CNC1CCN(Cc2ccccc2)C1` (stereo not drawn), the INHIBITION is given as 51.1%.

As to `Cc1cn(-c2ccccc2)nc1NS(=O)(=O)c1cc(C(=O)O)sc1C`, the INHIBITION is given as 8.38%.

Take `CCOc1cc(CN(C)CCC(=O)OC)ccc1OC(F)F`: the INHIBITION is given as 54.5%.

`CN(C)C(=O)N1CCC2(CC1)CCN(c1ncccn1)C2`: the INHIBITION was -26.1%.

Take `COc1cc2nc(C)n(CC(=O)NCCCO)c(=O)c2cc1OC`: the INHIBITION came out at -5.01%.

With `CC(C)c1noc(C(C)N2CCN(Cc3noc(C4CC4)n3)CC2)n1` (stereo not drawn), the INHIBITION came to 27.6%.

As to `Cn1cc(N2CC3(CCN(Cc4nccs4)CC3)OCC2=O)cn1`, the INHIBITION is given as 26.3%.

With `CNc1cc(N2CCCC2CNCc2cnc(C)cn2)ncn1` (stereo not drawn), the INHIBITION was 7.7%.

Regarding `CCS(=O)(=O)N1CCC2(CC1)CCn1c(-c3cnn(C)c3)cnc12`, the INHIBITION worked out at -65.4%.

With `CN(C)S(=O)(=O)N1C[C@H]2CC[C@@H](C1)N(Cc1ccc3c(c1)OCCO3)C2`, the INHIBITION was 20.6%.

As for `NCC(=O)N1CCC(c2ccnc(Nc3cc(C(F)(F)F)ccn3)n2)C1` (stereo not drawn), the INHIBITION was 19.3%.

With `COCC(=O)N1CCN(S(=O)(=O)c2ccccc2)[C@H]2CS(=O)(=O)C[C@H]21`, the INHIBITION was found to be 25.8%.

In the case of `COc1c(CNCc2ccc(C(=O)N3CCCC3)cc2)c(C)nn1C`, the INHIBITION is on record as 64.9%.

Regarding `CN(Cc1ccco1)[C@@H]1CN(C(=O)C2CCOCC2)C[C@@H]2CCCO[C@@H]21`, the INHIBITION amounted to 37.1%.

Consider `Cc1noc(CNC(=O)c2ccccc2-n2cc(CN)cn2)n1`, for which the INHIBITION is reported as 20.8%.

`NC(=O)c1cccc(CCNCc2cnc(-c3cccs3)s2)c1`: the INHIBITION was found to be 74%.

Regarding `CN1C[C@H](NC(=O)c2cscn2)[C@@H]2OCCC[C@@H]21`, the INHIBITION amounted to 35.8%.

For the molecule `CSc1ncc(CN2C[C@@H]3CC[C@H]2CN(C2CCOCC2)C3)cn1`, the INHIBITION is recorded as 9.91%.

On to `CC(=O)NCc1noc2c1CN(CCN1CCCC1)CC2`, for which the INHIBITION is 39.3%.

With `CCN(C)S(=O)(=O)NC(C)c1cnc(N(C)C2CCCCC2)nc1C` (stereo not drawn), the INHIBITION is on record as 63.1%.

As to `COc1cc(C2(C(=O)NC3CCN(C4CC4)CC3)CC2)ccc1C`, the INHIBITION worked out at 51.5%.

Regarding `CN1C(=O)C2(CCN(c3ncccc3C(=O)O)CC2)c2ccccc21`, the INHIBITION is recorded as -20.6%.

For `CC(C)[C@@H]1CN(C(=O)c2ccsc2)C[C@H]1C(=O)O`, the INHIBITION amounted to 30.9%.

On to `Cc1n[nH]c(C)c1NC(=O)NCc1ccccn1`, for which the INHIBITION turned out to be 8.59%.

Consider `Cc1nnc(CN(C)S(=O)(=O)c2ccc(Br)cc2Cl)n1C`, for which the INHIBITION is 33.1%.

For the molecule `COc1c(C2CCCN2CC(=O)Nc2cc(C)on2)c(C)nn1C` (stereo not drawn), the INHIBITION is listed as -102%.

In the case of `CC(O)c1cn(Cc2ccccc2)nn1` (stereo not drawn), the INHIBITION amounted to -1.84%.

For the molecule `O=C(c1cc[nH]n1)N1CCc2ccc(S(=O)(=O)N3CCOCC3)cc2C1`, the INHIBITION is listed as 26.5%.

Take `Cc1cnn(CC2CCCN2C(=O)CCc2c(C)nc(C)[nH]c2=O)c1` (stereo not drawn): the INHIBITION came to -37.7%.

For the molecule `CCS(=O)(=O)N1CCOCC2(CCN(c3ccccn3)C2)C1` (stereo not drawn), the INHIBITION came out at 11.4%.
